Measurements as given in PubChem BioAssay (Tox21).
Inconclusive results are not listed. Calls of active or inactive are those of the source. Unless noted, calls follow the shape of the dose curve; as a rule, active = well fitted curve in the direction sought with a large enough effect in the repeat runs; inconclusive = weak or mixed curves; inactive = no such curve, though single readings can be large; an effect the other way counts as inactive or inconclusive.

Assays:
[1] = qHTS assay to identify small molecule antagonists of the estrogen related receptor signaling pathway with the pleiotropic PPARgamma coactivator (PGC) from Tox21 10K library (AID 1224841; call rule not given here; also: actives are mostly falling curves and most rising ones were filed inactive; nearly all actives have a fitted effect of over 50% in size)
Procedure, shortened: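 qHTS antagonist format: PGC/ERR cells, 2k/well, compound in DMSO by pin transfer after 6 h attachment, 18 h treatment at 37 C, One-Glo luminescence read at 30 min.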

[2] = qHTS assay to identify small molecule agonists of the estrogen related receptor signaling pathway with the pleiotropic PPARgamma coactivator (PGC) from Tox21 10K library (AID 1224842); also: nearly all actives have a fitted effect of over 15% in size
Procedure, shortened: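 Luminescence from One-Glo (30 min, room temperature) measured after PGC/ERR cells had 18 h at 37 C with pinned compound (23 nL in DMSO). Cells had been seeded at 2,000 per well and pre-incubated 6 h.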

[3] = biological target: Thyrotropin receptor (Homo sapiens) (UniProt P16473); test: qHTS assay to identify small molecule agonists of the thyroid stimulating hormone receptor (TSHR) signaling pathway (AID 1224843; calls by dose curve; also: nearly all actives have a fitted effect of over 45% in size)
Procedure, shortened: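 HEK293 cells stably bearing the thyrotropin receptor were plated at 800 cells/well and challenged with compound (30 min, RT). Accumulated cAMP was quantified via cAMP-d2 competing for cryptate-tagged antibody.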

[4] = qHTS assay to identify small molecule agonists of H2AX (AID 1224845; active = well fitted activation curve with a large enough effect in the signal ratio in the repeat runs, not every such curve was filed as active; the % refers to the signal ratio)
Procedure, shortened: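 Phospho-H2AX Ser139 measured by HTRF (ex 320 nm; em 665 and 620 nm) after 24 hr antibody incubation. Compounds, 15 concentrations, 0.76% DMSO, were applied to CHO-K1 cells for 3hr at 37C before lysis.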

[5] = qHTS assay to identify small molecule agonists of the hypoxia (HIF-1) signaling pathway (AID 1224846; active = well fitted activation curve with a large enough effect in the signal ratio in the repeat runs, not every such curve was filed as active; the % refers to the signal ratio)
Procedure, shortened: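 A low-serum medium (0.5% dialyzed FBS) holding 2,000 HRE-bla ME-180 cells per well is preincubated for 5 hrs, dosed with compounds by pintool, and kept a further 17 hrs at 37C, 5% CO2 before CCF4-AM FRET detection of beta-lactamase.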

[6] = qHTS assay to identify small molecule antagonists of the estrogen related receptor (ERR) signaling pathway from Tox21 library (AID 1224848); also: nearly all actives have a fitted effect of over 50% in size
Procedure, shortened: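 Reading was by luminescence 30 min after ONE-Glo addition. Before that, ERR cells at 2,000 per well had rested 6 h at 37 C/5% CO2 and then received pin-tooled compounds in DMSO for 18 h at 37 C.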

[7] = qHTS assay to identify small molecule agonists of the estrogen related receptor (ERR) signaling pathway from Tox21 library (AID 1224849; calls by dose curve; also: nearly all actives have a fitted effect of over 15% in size); details: ERR reporter cell line, ONE-Glo luciferase, 18 h; at 92.4 µM (top of the series) unless noted
Procedure, shortened: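 Screening used an NTP-provided ERR luciferase cell line. Compounds in DMSO were added 6 h after seeding and left 18 h at 37 C before a 30 min ONE-Glo step and luminescence reading.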

[8] = qHTS RealTime-Glo MT Cell Viability Assay in HepG2 cells - 24 hour (AID 1224867); also: nearly all actives have a fitted effect of over 50% in size
Procedure, shortened: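 Tox21 10K library screened in qHTS format on HepG2 cells carrying RealTime-Glo reagents. Compounds were added after a 5 h preincubation, and the luminescent signal from continuous culture was measured repeatedly during 40 h treatment.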

[9] = qHTS assay to identify small molecule agonists of the hypoxia (HIF-1) signaling pathway - cell viability counter screen (AID 1224844; calls by dose curve; also: nearly all actives have a fitted effect of over 50% in size)
Procedure, shortened: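 Cells (HRE-bla ME-180, 2,000 per well) sat 5 hrs at 37C, got compound for 17 hrs, were read for CCF4-AM FRET, and were finally lysed with CellTiter-Glo for a 30 min room-temperature luminescence read.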

[10] = qHTS assay to identify small molecule agonists of H2AX - cell viability counter screen (AID 1224847; calls by dose curve; also: top concentration of the series differs between compounds; nearly all actives have a fitted effect of over 30% in size)
Procedure, shortened: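 Cytotoxicity counter screen in wild-type CHO-K1 cells: a 3 hr compound treatment at 37C across 15 concentrations, followed by CellTiter-Glo luminescence to gauge viable cells.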
% is scaled to controls: 0 for no effect and ±100 for the full control effect.

Sequence of Thyrotropin receptor (Homo sapiens) (P16473 whole entry, looked up): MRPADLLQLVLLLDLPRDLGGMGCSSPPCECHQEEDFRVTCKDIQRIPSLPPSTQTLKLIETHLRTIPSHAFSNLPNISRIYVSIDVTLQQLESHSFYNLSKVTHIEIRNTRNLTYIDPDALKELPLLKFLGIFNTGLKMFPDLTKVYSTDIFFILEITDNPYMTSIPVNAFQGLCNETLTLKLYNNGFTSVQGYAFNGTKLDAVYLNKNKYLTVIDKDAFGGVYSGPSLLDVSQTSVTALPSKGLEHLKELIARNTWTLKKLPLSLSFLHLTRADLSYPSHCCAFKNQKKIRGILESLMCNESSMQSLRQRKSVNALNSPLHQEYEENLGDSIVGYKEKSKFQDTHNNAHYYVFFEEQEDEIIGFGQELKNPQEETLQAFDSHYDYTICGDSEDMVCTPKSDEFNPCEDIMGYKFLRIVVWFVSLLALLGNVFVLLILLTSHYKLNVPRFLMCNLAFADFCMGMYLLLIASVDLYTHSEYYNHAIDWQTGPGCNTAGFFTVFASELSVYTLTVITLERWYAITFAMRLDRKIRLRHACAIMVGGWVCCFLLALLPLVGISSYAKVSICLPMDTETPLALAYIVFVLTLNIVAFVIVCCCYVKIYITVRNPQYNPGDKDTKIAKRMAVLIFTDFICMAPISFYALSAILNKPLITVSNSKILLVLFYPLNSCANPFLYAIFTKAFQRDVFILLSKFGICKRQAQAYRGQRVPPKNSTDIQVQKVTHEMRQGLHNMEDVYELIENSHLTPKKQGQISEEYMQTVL

CCCCN1C(=O)c2ccccc2C1=O
inactive: Potency [1] | Potency [2] | Potency [3] | outcome [4] | outcome [5] | outcome [6] | activity change, positive = activation [7] 6.09% | outcome [8]

CN(C)c1cc(NC(=O)CNC(C)(C)C)c(O)c2c1C[C@H]1C[C@H]3[C@H](N(C)C)C(=O)C(C(N)=O)=C(O)[C@@]3(O)C(=O)C1=C2O
inactive: Potency [1] | outcome [9] | outcome [5] | outcome [10] | outcome [6] | activity change, positive = activation [7] 1.19% [at 42.5 µM] | outcome [8]

CCCc1ncc(C(=O)O)s1
inactive: Potency [1] | Potency [2] | outcome [9] | outcome [5] | outcome [10] | outcome [6] | activity change, positive = activation [7] 3.45% [at 42.5 µM] | outcome [8]

CC(CC(=O)Cl)CC(C)(C)C (stereo not drawn)
inactive: Potency [1] | outcome [9] | outcome [4] | outcome [5] | outcome [10] | outcome [6] | activity change, positive = activation [7] 5.62% | outcome [8]

Nc1nc(Cl)cc(Cl)n1
inactive: Potency [1] | Potency [2] | outcome [9] | outcome [4] | outcome [5] | outcome [6] | activity change, positive = activation [7] -1.17% | outcome [8]

CC(C)C[P+](C)(CC(C)C)CC(C)C
inactive: Potency [2] | Potency [3] | outcome [9] | outcome [5] | outcome [10] | outcome [6] | activity change, positive = activation [7] -12.2% | outcome [8]

C=CC(=O)OCCOCCOCC
inactive: Potency [1] | Potency [2] | outcome [5] | outcome [10] | outcome [6] | outcome [8]

CC(C)(C)c1ccc(N)cc1
inactive: Potency [1] | Potency [2] | outcome [9] | outcome [4] | outcome [5] | outcome [10] | outcome [6] | outcome [8]

Cc1cc(C)c(C)c(C)c1
inactive: Potency [1] | Potency [2] | outcome [9] | outcome [4] | outcome [5] | outcome [10] | outcome [6] | activity change, positive = activation [7] 5.28% | outcome [8]

O=C(O)CCC(=O)Nc1ccc(S(=O)(=O)Nc2nccs2)cc1
inactive: Potency [1] | Potency [2] | outcome [9] | outcome [10] | outcome [6] | activity change, positive = activation [7] 8.26% [at 42.5 µM]

COc1cc2nc(N3CCN(C(=O)C4CCCO4)CC3)nc(N)c2cc1OC (stereo not drawn)
inactive: Potency [1] | Potency [2] | outcome [10] | outcome [6] | outcome [8]

CC(C)c1cc(C(C)C)cc(C(C)C)c1
inactive: Potency [1] | Potency [2] | outcome [9] | outcome [4] | outcome [5] | outcome [10] | outcome [6] | activity change, positive = activation [7] 7.19%

Nc1cc(S(=O)(=O)O)ccc1O
inactive: Potency [1] | Potency [2] | outcome [9] | outcome [5] | outcome [10] | outcome [6] | activity change, positive = activation [7] 6.11%

CC/C=C\CCCCCCCCCCOC(C)=O
inactive: Potency [1] | Potency [2] | Potency [3] | outcome [4] | outcome [10] | outcome [6] | activity change, positive = activation [7] 0.807% | outcome [8]

N=C(N)N1CCc2ccccc2C1
inactive: activation [2] 0.335% [at 8.39 µM] | activation [3] -1.09% [at 8.39 µM] | activity change, negative = cytotoxicity [9] 5.71% [at 6.97 µM] | activation (H2AX phosphorylation) [4] 0.461% [at 14 µM] | activity change, negative = cytotoxicity [10] 1.46% [at 14 µM] | activity, negative = inhibition [6] 3.19% [at 8.39 µM] | activity change, positive = activation [7] 1.78% [at 8.39 µM] | activity change, negative = cytotoxicity [8] -0.623% [at 6.97 µM]

CC(C)(C)C(=O)CCc1ccc(Cl)cc1
inactive: Potency [1] | Potency [2] | outcome [9] | outcome [5] | outcome [10] | outcome [6] | activity change, positive = activation [7] 2.37% | outcome [8]

CC(C)OCCO
inactive: Potency [1] | Potency [2] | outcome [9] | outcome [4] | outcome [5] | outcome [10] | outcome [6] | activity change, positive = activation [7] 6.53% | outcome [8]

COc1ccc(Cl)cc1C
inactive: Potency [1] | Potency [2] | outcome [9] | outcome [5] | outcome [10] | outcome [6] | activity change, positive = activation [7] 7.2% | outcome [8]

Cc1ccc(O)c(C(=O)c2ccccc2)c1
inactive: Potency [1] | Potency [3] | outcome [9] | outcome [4] | outcome [5] | outcome [6] | activity change, positive = activation [7] -3.28% | outcome [8]

C=C(C)C(=O)OCCOC1CC2CC1C1C=CCC21 (stereo not drawn)
inactive: Potency [1] | Potency [2] | outcome [4] | outcome [5] | outcome [10] | outcome [6]

C/C=C(\C)C(=O)OC/C=C(\C)CCC=C(C)C
inactive: Potency [1] | Potency [2] | outcome [4] | outcome [5] | outcome [10] | outcome [6] | activity change, positive = activation [7] 10.5% | outcome [8]

C[C@@H](CN1CC(=O)NC(=O)C1)N1CC(=O)NC(=O)C1
inactive: Potency [1] | Potency [2] | outcome [9] | outcome [4] | outcome [5] | outcome [10] | outcome [6] | activity change, positive = activation [7] 3.58% [at 42.5 µM] | outcome [8]

NNC(=O)CCCCC(=O)NN
inactive: Potency [1] | Potency [2] | outcome [5] | outcome [10] | outcome [6] | activity change, positive = activation [7] 0.359% | outcome [8]

CCO[Si](CC(C)C)(OCC)OCC
inactive: Potency [1] | Potency [2] | outcome [9] | outcome [4] | outcome [10] | activity change, positive = activation [7] -27.2% | outcome [8]

C=CCCCCCCCCOC(C)=O
inactive: Potency [1] | Potency [2] | outcome [9] | outcome [5] | outcome [10] | outcome [6] | activity change, positive = activation [7] 7.36% | outcome [8]

C[Si](C)(C)O[Si](O)(O)O
inactive: Potency [1] | Potency [2] | outcome [9] | outcome [4] | outcome [5] | outcome [10] | outcome [6] | activity change, positive = activation [7] 4.29% | outcome [8]

CC(CN1CC(=O)NC(=O)C1)N1CC(=O)NC(=O)C1 (stereo not drawn)
inactive: Potency [1] | Potency [2] | outcome [9] | outcome [4] | outcome [5] | outcome [10] | outcome [6] | activity change, positive = activation [7] -5.55% | outcome [8]
